The values that follow come from ChEMBL document CHEMBL2218924, “A broad activity screen in support of a chemogenomic map for kinase signalling research and drug discovery” (Biochem J, 2013).

Test [1] deals with Protein kinase C alpha type (Homo sapiens) (UniProt P17252). Conditions: at 1 µM.
For test [2] the target is unchanged. Conditions: at 10 µM.
Test [3] addresses Protein kinase C beta type (Homo sapiens) (UniProt P05771). The settings on record: at 1 µM.
For test [4] the target is unchanged. The settings on record: at 10 µM.
Test [5] shares this target. Conditions: at 1 µM. This is another data set of the same source.
For test [6] the target is unchanged. The settings on record: at 10 µM. This is another data set of the same source.
The target in test [7] is Protein kinase C gamma type (Homo sapiens) (UniProt P05129). Conditions: at 1 µM.
Test [8] has the same target. Conditions: at 10 µM.
For test [9], the target named is Protein kinase C delta type (Homo sapiens) (UniProt Q05655). Conditions: at 1 µM.
Sequence of Protein kinase C delta type (Homo sapiens) (Q05655 whole entry, looked up): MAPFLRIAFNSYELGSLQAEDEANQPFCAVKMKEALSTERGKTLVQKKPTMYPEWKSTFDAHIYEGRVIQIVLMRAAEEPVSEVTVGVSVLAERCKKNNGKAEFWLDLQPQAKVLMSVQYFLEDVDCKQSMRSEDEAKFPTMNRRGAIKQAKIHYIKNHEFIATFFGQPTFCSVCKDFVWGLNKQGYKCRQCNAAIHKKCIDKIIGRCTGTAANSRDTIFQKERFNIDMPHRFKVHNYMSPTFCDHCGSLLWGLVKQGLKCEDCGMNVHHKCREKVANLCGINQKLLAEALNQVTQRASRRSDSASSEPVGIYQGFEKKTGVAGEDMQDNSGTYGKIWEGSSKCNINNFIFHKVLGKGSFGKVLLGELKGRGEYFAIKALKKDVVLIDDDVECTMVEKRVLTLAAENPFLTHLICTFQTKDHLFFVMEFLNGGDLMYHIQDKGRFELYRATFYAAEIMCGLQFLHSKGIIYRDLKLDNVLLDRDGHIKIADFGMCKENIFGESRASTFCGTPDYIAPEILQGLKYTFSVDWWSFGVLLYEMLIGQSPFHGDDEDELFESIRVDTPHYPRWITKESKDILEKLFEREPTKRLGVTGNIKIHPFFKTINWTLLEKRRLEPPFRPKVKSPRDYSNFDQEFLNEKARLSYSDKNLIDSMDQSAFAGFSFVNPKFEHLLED
The target is the same in test [10]. Conditions: at 10 µM.
The target in test [11] is T1, Protein kinase C epsilon type (Homo sapiens) (UniProt Q02156).
T1 sequence (whole entry): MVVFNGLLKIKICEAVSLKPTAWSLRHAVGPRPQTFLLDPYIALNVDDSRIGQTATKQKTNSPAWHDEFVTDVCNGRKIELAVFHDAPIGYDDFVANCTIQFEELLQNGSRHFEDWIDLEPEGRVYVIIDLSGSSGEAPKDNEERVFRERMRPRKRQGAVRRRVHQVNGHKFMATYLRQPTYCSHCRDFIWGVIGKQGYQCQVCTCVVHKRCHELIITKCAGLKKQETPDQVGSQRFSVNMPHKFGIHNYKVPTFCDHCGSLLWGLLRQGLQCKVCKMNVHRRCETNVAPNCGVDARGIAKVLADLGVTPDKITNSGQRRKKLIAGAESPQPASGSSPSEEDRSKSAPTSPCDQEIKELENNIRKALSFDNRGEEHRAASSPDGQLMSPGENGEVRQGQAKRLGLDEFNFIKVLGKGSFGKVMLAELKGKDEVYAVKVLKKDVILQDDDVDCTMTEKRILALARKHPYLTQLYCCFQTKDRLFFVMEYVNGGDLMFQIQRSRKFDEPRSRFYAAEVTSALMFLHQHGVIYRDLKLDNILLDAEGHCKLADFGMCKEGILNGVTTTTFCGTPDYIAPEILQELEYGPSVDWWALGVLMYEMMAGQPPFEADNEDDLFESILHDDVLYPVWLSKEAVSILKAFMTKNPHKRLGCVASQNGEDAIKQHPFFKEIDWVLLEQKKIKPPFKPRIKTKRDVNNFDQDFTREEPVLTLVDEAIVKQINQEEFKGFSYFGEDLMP
The settings on record: at 1 µM.

Test [12] addresses T1, Protein kinase C epsilon type (Homo sapiens). Conditions: at 10 µM.

Sequence of Protein kinase C beta type (Homo sapiens) (P05771 2-671 limits assumed): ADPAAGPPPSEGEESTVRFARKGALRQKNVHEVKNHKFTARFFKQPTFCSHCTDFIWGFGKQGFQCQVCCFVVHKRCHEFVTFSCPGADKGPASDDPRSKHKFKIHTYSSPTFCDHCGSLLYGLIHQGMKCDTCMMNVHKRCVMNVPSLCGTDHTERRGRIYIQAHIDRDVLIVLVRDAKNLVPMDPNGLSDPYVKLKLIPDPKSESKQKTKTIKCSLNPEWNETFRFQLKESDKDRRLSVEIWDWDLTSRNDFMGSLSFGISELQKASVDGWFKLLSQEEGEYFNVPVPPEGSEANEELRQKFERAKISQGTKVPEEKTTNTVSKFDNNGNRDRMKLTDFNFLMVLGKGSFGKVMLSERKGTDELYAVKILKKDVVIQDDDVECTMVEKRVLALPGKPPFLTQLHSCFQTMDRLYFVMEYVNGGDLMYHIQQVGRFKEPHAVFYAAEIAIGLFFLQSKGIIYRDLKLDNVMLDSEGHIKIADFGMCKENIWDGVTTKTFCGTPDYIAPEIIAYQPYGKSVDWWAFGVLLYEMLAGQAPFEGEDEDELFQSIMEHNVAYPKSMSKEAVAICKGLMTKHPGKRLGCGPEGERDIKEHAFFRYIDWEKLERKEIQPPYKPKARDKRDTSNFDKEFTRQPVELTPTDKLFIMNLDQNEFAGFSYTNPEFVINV

Take `COc1cc2ncnc(N3CCN(C(=O)Nc4ccc(Oc5ccccc5)cc4)CC3)c2cc1OC`: the residual activity came out at 99% in test [1]; 103% in [2]; 106% in test [3]; 97% in test [4]; 101% in test [5]; 102% in test [6]. Further, the residual activity in [7] is 103%; in test [8] it was 107%; in test [9], 101%; in test [10], 110%; in [11], 96%; in test [12], 90%.

Consider `CO[C@@H]1[C@H](N(C)C(=O)c2ccccc2)C[C@H]2O[C@]1(C)n1c3ccccc3c3c4c(c5c6ccccc6n2c5c31)C(=O)NC4`, for which the residual activity is 36% in test [1]; 14% in [2]; 66% in test [3]; 14% in test [4]; 61% in test [5]; 45% in test [6]. Besides, the residual activity in [7] stood at 15%; in test [8] it was 6%; in test [9], 21%; in [10], 9%; in [11], 42%; in [12], 14%.

For `CCN(CC)CCCCN1c2ccccc2Oc2ccc(Cl)cc21`, the residual activity in test [1] was found to be 112%; in test [2], 107%; in test [3] it was 105%; in [4] it was 98%; in test [5], 103%; in test [6], 95%. Moreover, the residual activity in [7] stood at 117%; in test [8], 108%; in test [9], 107%; in test [10], 111%; in test [11], 84%; in test [12] it was 99%.

For `COc1cc2ncnc(Nc3ccc(Oc4ccccc4)cc3)c2cc1OC`, the residual activity in test [1] stood at 91%; in test [2], 96%; in [3] it was 120%; in test [4] it was 126%; in test [5], 104%; in [6], 104%. In addition, the residual activity worked out at 105% in test [7]; 97% in test [8]; 103% in test [9]; 107% in test [10]; 85% in [11]; 89% in test [12].

As to `COc1cccc(-c2cc(=O)c3ccccc3o2)c1N`, the residual activity came to 113% in test [1]; 104% in test [2]; 106% in test [3]; 105% in test [4]; 121% in test [5]; 108% in [6]. For the same compound, the residual activity was 107% in [7]; 119% in test [8]; 113% in test [9]; 113% in test [10]; 106% in test [11]; 100% in test [12].

Turning to `O=C1Nc2cc(Br)ccc2/C1=C1/Nc2ccccc2/C1=N\O`, the residual activity amounted to 98% in test [1]; 104% in test [2]; 100% in test [3]; 101% in test [4]; 102% in [5]; 95% in test [6]. For the same compound, the residual activity in test [7] amounted to 101%; in test [8], 107%; in [9], 112%; in [10] it was 118%; in test [11], 107%; in [12], 91%.

As for `NC(=O)c1ccc2[nH]c(-c3ccc(Oc4ccc(Cl)cc4)cc3)nc2c1`, the residual activity is 99% in test [1]; 90% in test [2]; 111% in test [3]; 93% in test [4]; 95% in test [5]; 100% in test [6]. The residual activity was 90% in test [7]; 108% in test [8]; 104% in [9]; 107% in test [10]; 95% in test [11]; 85% in [12].

As to `Oc1c2ccccc2c2c3c(cccc13)N=N2`, the residual activity in test [1] amounted to 98%; in test [2], 73%; in test [3], 102%; in [4], 104%; in test [5] it was 108%; in [6], 102%. Further, the residual activity in test [7] is 73%; in test [8], 30%; in [9], 99%; in test [10], 71%; in test [11], 101%; in test [12], 84%.

On to `O=Nc1c(-c2c(O)[nH]c3ccccc23)[nH]c2ccccc12`, for which the residual activity in [1] amounted to 93%; in [2], 86%; in test [3], 93%; in [4], 94%; in [5], 95%; in [6] it was 102%. Besides, the residual activity in test [7] was found to be 92%; in test [8], 73%; in test [9] it was 85%; in test [10], 80%; in test [11] it was 106%; in test [12], 91%.

As for `Ic1cccc(CSc2nnc(-c3ccncc3)o2)c1`, the residual activity was 96% in test [1]; 95% in [2]; 107% in test [3]; 102% in test [4]; 95% in test [5]; 92% in test [6]. The residual activity in test [7] turned out to be 97%; in [8], 104%; in test [9] it was 100%; in [10], 101%; in test [11], 88%; in [12], 88%.

Turning to `CCOc1cc2ncnc(Nc3cccc(Br)c3)c2cc1OCC`, the residual activity was 107% in test [1]; 97% in [2]; 87% in [3]; 97% in test [4]; 100% in test [5]; 103% in test [6]. Besides, the residual activity in test [7] came out at 108%; in test [8], 112%; in test [9], 106%; in test [10], 104%; in test [11], 84%; in test [12] it was 100%.

As for `O=c1c2ccccc2[nH]c(=S)n1CCN1CCC(=C(c2ccc(F)cc2)c2ccc(F)cc2)CC1`, the residual activity in test [1] turned out to be 108%; in test [2], 105%; in test [3], 109%; in test [4], 109%; in [5], 101%; in [6], 104%. Further, the residual activity in [7] amounted to 116%; in [8] it was 117%; in test [9] it was 101%; in [10], 97%; in [11] it was 91%; in test [12] it was 93%.

With `Nc1ccc2ncnc(NCCc3ccc(Oc4ccccc4)cc3)c2c1`, the residual activity in test [1] worked out at 103%; in test [2], 103%; in test [3], 137%; in test [4] it was 113%; in [5], 118%; in test [6], 104%. The residual activity in test [7] came out at 87%; in [8], 111%; in test [9], 106%; in test [10] it was 111%; in test [11], 119%; in [12], 126%.

For the compound `CN(C)c1ccc(/C=C2\C(=O)Nc3ccccc32)cc1`, the residual activity was determined as 103% in test [1]; 101% in [2]; 114% in [3]; 112% in [4]; 94% in test [5]; 98% in [6]. For the same compound, the residual activity worked out at 113% in [7]; 102% in test [8]; 88% in test [9]; 101% in [10]; 120% in [11]; 121% in [12].

`COc1ccc(CNc2nc(N(CCO)CCO)nc3c2ncn3C(C)C)cc1`: the residual activity is 34% in [1]; 13% in test [2]; 87% in test [3]; 86% in test [4]; 87% in [5]; 79% in test [6]. For the same compound, the residual activity in test [7] came out at 97%; in test [8], 86%; in test [9], 60%; in test [10] it was 27%; in test [11] it was 115%; in test [12], 105%.

On to `O=c1cc(-c2cccc3c2Sc2ccccc2S3)oc(N2CCOCC2)c1`, for which the residual activity in [1] turned out to be 95%; in test [2] it was 86%; in test [3] it was 102%; in test [4], 100%; in test [5], 104%; in [6], 101%. Besides, the residual activity was 99% in [7]; 95% in test [8]; 100% in [9]; 104% in test [10]; 91% in [11]; 94% in test [12].

In general, residual activity refers to the signal under treatment as a percentage of the control signal.
